For orientation: AC50 means the concentration giving half of the maximal activity seen.

Results filed as inconclusive are left out. Calls of active or inactive are those of the source. The calls were made as follows: active = hit-call score of the fitted dose curve at least 0.9, where 1 is the maximum; inconclusive = response in the unintended direction; inactive = score below 0.9.

Estrogen receptor (Homo sapiens), sequence (P03372 whole entry, looked up): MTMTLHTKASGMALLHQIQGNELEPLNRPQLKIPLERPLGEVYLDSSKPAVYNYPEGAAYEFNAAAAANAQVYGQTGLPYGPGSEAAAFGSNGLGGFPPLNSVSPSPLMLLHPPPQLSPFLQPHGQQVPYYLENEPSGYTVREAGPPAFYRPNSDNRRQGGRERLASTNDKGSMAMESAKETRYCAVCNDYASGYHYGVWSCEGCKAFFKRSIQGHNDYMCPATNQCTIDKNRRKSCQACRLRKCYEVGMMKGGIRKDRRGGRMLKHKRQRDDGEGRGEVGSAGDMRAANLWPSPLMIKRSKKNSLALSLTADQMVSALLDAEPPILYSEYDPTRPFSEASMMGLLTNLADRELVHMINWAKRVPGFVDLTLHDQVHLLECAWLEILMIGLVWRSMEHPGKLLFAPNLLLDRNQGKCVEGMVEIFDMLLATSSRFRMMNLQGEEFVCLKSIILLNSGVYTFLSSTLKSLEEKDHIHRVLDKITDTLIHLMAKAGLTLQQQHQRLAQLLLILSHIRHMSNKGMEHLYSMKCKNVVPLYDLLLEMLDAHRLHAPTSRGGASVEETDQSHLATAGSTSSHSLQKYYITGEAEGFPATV

For the experiment, the target named is Estrogen receptor (Homo sapiens) (UniProt P03372). In words: CCTE_Deisenroth_AIME_384WELL_LUC_Inactive: CCTE's 384-well Estrogen Receptor Transactivation Assay without AIME metabolic competence (ERTA luciferase; metabolism negative), Deisenroth Lab (AID 2284038).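 Also: hits raise estrogen receptor luciferase signal so potencies reflect agonists.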 The protocol:
CCTE_Deisenroth_AIME_384WELL (AIME metabolism assay) is a cell-based, single-readout assay that uses VM7Luc4E2, a human mammary gland/breast cell line, with measurements taken at 24 hour after chemical dosing in a 384-well plate.CCTE_Deisenroth_AIME_384WELL_LUC_Inactive is one of four assay components measured or calculated from the CCTE_Deisenroth_AIME_384WELL assay. It is designed to make measurements of luciferase induction, a form of inducible reporter, as detected with bioluminescence signals by luciferase-coupled ATP quantitation technology.CCTE_Deisenroth_AIME_384WELL_LUC_Inactive is a component of the CCTE_Deisenroth_AIME_384WELL assay that measures the effect of retroftting the VM7Luc ERTA assay with the Alginate Immobolization of Metabolic Enzymes (AIME) metabolism method. AIME is optimized to impart phase I hepatic metabolism using phenobarbital/beta-naphthoflavone induced hepatic S9 from male Sprague Dawley rats. Parent chemicals are incubated for 2 hours in the AIME assay prior to transfer to the VM7Luc ERTA assay plate. […] This endpoint evaluates reporter induction in metabolism negative mode. Using a type of inducible reporter in VM7Luc cells, gain-of-signal activity can be used to understand changes in the reporter gene as they relate to xenobiotic metabolism and the gene ESR1. This assay endpoint, CCTE_Deisenroth_AIME_384WELL_LUC_Inactive, was analyzed in the positive analysis fitting direction relative to 17beta-estradiol as the positive control in the ERTA assay. To generalize the intended target to other relatable targets, this assay endpoint is annotated to the nuclear receptor intended target family, where the subfamily is steroidal.
The AIME procedure consists of a preparative "pre-stamping" step using a barium chloride/poly-L-lysine (PLL) solution followed by "stamping" the lid in alginate-hepatic S9 (metabolism positive) or alginate-water (metabolism negative) to form microspheres. Once stamping is completed, the AIME lids are placed in duplicate microplates (metabolism positive or negative) containing chemical solutions and incubated for two hours to facilitate metabolic reactions. The conditioned medium, containing parent chemical or metabolites, is then transferred to the cell-based VM7Luc Estrogen Receptor Transactivation Assay (ERTA) for 24 hours. A typical experimental design tests a 10-point concentration series (0.002 - 200 uM) for 8 compounds (96-well format)1 or 32 compounds (384-well format)2 in single technical replicate. AIME assay controls include trans-stilbene (bioactivated control) and ethylparaben (bioinactivated control). ERTA assay plate controls include 17-beta estradiol (positive control) and DMSO (solvent control). Experiments typically comprise a minimum of four experimental replicates (n=4).
On to `CCOC1Oc2ccc(OS(C)(=O)=O)cc2C1(C)C` (stereo not drawn), for which the molecule was called inactive.
Same read-out and setting: the entry for `C[C@H]1[C@H](c2ccc(Cl)cc2)SC(=O)N1C(=O)NC1CCCCC1` is “inactive”; for `CNC(=O)Oc1ccccc1OC(C)C` it is “inactive”; for `CCCN(CCC)c1c([N+](=O)[O-])cc(C(F)(F)F)cc1[N+](=O)[O-]` it is “inactive”.
As to `COP(=O)(OC)OC=C(Cl)Cl`, the molecule was classed as inactive.
Turning to `OCCOc1ccccc1`, the AC50 was 43.5 µM (active).
On to `CCC(C)Nc1c([N+](=O)[O-])cc(C(C)(C)C)cc1[N+](=O)[O-]` (stereo not drawn), for which the AC50 was 12.4 µM (active).
`CCc1ccc(C(=O)NN(C(=O)c2cc(C)cc(C)c2)C(C)(C)C)cc1`: the molecule was called inactive.
As to `Cc1[nH]c(=O)n(C(C)(C)C)c(=O)c1Cl`, the call was inactive.
Still for that read-out and setting: the entry for `CNC(=O)/C=C(\C)OP(=O)(OC)OC` is “inactive”; for `Clc1ccccc1-c1nnc(-c2ccccc2Cl)nn1` it is “inactive”.
Still for that read-out and setting: the same measure for `CNC(=O)Oc1cccc(N=CN(C)C)c1`: “inactive”.
Regarding `O=S1OCC2C(CO1)C1(Cl)C(Cl)=C(Cl)C2(Cl)C1(Cl)Cl` (stereo not drawn), the AC50 is 12 µM (active).

The record behind these values is PubChem BioAssay (EPA / NIEHS).
